This note sets out measurements from PubChem BioAssay AID1846 (The Scripps Research Institute Molecular Screening Center, 2009).

About 1,500 (65%) of roughly 2,300 compounds were called active. The set was probably picked from earlier hits. Only a sample is shown. A number with no mark means an inactive call. Cut-off read from the data, not from the text of the source: active = inhibition above about 18%; inactive = the rest.

The target in the test is Heat shock protein HSP 90-alpha (Homo sapiens) (UniProt P07900). The test is described as follows: HSP90 inhibitors, confirmation, cell lysate, luminescence (AID 1846).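 Note: 0% = vehicle wells and 100% = reference inhibitor wells.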 Conditions: rabbit reticulocyte lysate, luciferase refolding luminescence, 3 h; at 5.9 µM; hits give high values.
As to `Cc1cccc(CCNC(=O)Cn2ncc3c([nH]c4ccc(C)cc43)c2=O)c1`, the inhibition (commonly the drop in the measured response relative to a control, in per cent) is 5.53%. As for `CCOc1ccc(OCc2cccc(C(=O)N(CC)CC)c2)cc1`, the figure is 39.7% (active); as for `CN(c1ccc2nc3ccccc3c(=O)n2n1)C1CCCCC1`, 90.9% (active). As to `O=C(CSC(=S)N1CCOCC1)c1ccccc1`, the inhibition was 57.6% (active). For `Nc1ccc(-c2nnc(-c3ccccc3)o2)cc1`, the inhibition was 4.47%. Turning to `CCOC(=O)N1CCN(Cc2nc3c(c(=O)n(C)c(=O)n3C)n2Cc2ccccc2)CC1`, the inhibition is -3.3%.

On to `CCCS(=O)(=O)N1CCCC(C(=O)NCCN2CCCCC2C)C1` (centres undefined), for which the inhibition was 1.9%.

On to `Cc1nn(CC(=O)Nc2ccc(F)cc2)c(=O)c2ccccc12`, for which the inhibition is -9.73%.

Consider `Cc1cccc(C(=O)OC(C)CN2CCN(C)CC2)c1` (centres undefined), for which the inhibition was 19.1% (active). As for `CCN(CCCNC(=O)c1ccc2c(c1)NC(=O)CN2C)c1cccc(C)c1`, the figure is 14.4%; as for `Clc1ccc(-c2cc(-c3ccccn3)on2)c(Cl)c1`, 84.9% (active). Next, `c1ccc(-c2ccc3c(c2)NC(C2Nc4cc(-c5ccccc5)ccc4O2)O3)cc1` (centres undefined): 8.8%. As for `CCS(=O)(=O)c1cc([N+](=O)[O-])c(Sc2ccccc2N)s1`, the figure is 56% (active); as for `Cc1ccc(Nc2nc(-c3sc(NC(=O)c4ccccc4)nc3C)cs2)cc1`, 15.7%; as for `Cc1ccc2nc(-c3ccc(Br)cc3)cn2c1`, 82% (active). As to `Cc1cccc(NC(=O)/C=C/c2ccc3c(c2)OCO3)n1`, the inhibition is 40.6% (active).

Consider `O=[N+]([O-])/C=C/c1ccc2c(ccn2Cc2ccccc2)c1`, for which the inhibition is 68.7% (active). As for `O=C(Nc1ccc2c(c1)OCCO2)C1CCCN(c2ncccn2)C1` (centres undefined), the inhibition is 34.1% (active). Turning to `COC(=O)C1[C@H]2SC(C)(C)C(C(=O)OC)N2C(=O)N1Cc1nc2ccccc2s1` (some centres undefined), the inhibition is -5.33%. As to `Oc1c(C=Nc2cccc3nsnc23)ccc2ccccc12`, the inhibition was 6.47%. Consider `Cc1ccc2nc(/C(C#N)=C\c3ccc(OC(=O)c4cccs4)cc3)[nH]c2c1`, for which the inhibition is -11%. As for `Cc1ccc(C(=O)COC(=O)c2cccc(N3C(=O)c4c(C)nc5ccccc5c4C3=O)c2)cc1C`, the inhibition is 4.83%. On to `N#C/C=C\Oc1ccc(Cl)cc1N`, for which the inhibition was -1.37%. On to `Cn1c(-c2ccco2)nc2cc3ccccc3cc21`, for which the inhibition was 58.9% (active). As to `O=C(Cc1ccccc1)N1CCN(S(=O)(=O)c2ccc([N+](=O)[O-])cc2)CC1`, the inhibition is 53.5% (active). On to `CCc1ccc(Nc2ncc3c(n2)CC(c2ccco2)CC3=O)cc1` (centres undefined), for which the inhibition is -4.8%. For `COc1ccc(C(=O)Nc2ccccc2C(=O)N/N=C/c2ccc(O)c(OC)c2)cc1`, the inhibition is 98.7% (active). For the compound `COc1ccc(C(=O)Nc2ccccc2C(=O)N/N=C/c2ccccc2OC)cc1`, the inhibition is 74.7% (active).

`Cc1nc(NC(=O)c2cccc(Cl)c2)sc1-c1csc(Nc2cccc(Cl)c2)n1`: the inhibition is 23.7% (active).

For `CC(C)CNC(=O)CC(NCC(C)C)C(=O)O` (centres undefined), the inhibition was -4%. `Cc1nc2ccc(C(=O)O)cc2[nH]1`: the inhibition was 46.4% (active).

`COc1ccc(Nc2ncnc3ccc(Br)cc23)c(OC)c1`: the inhibition is 54.7% (active). As for `CCc1ccc2oc(-c3ccc(N)cc3)nc2c1`, the figure is 53.6% (active). As for `CC(OC(=O)c1ccc2noc(-c3ccccc3)c2c1)C(N)=O` (centres undefined), the inhibition was 2.1%.
